Results on 90 compounds are retold here after PubChem BioAssay AID1850 (Southern Research Specialized Biocontainment Screening …, 2009).

Each structure is given as a SMILES string. Hit rate of the full screen: of about 310,000 compounds, about 1,000 (0.32%) were called active. Only a sample is shown. Measured potencies and affinities stand elsewhere. A number with no mark means an inactive call. No rule for the calls is given here.

The nature of this experiment: Inhibition of PhoP regulon, Salmonella typhi GFP reporter cells, confirmation, 4 h (AID 1850).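 Also: 0% = induced wells with vehicle and 100% = uninduced wells.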 As to conditions: Salmonella Typhi PhoP-promoter GFP reporter, fluorescence, at 50 µM, hits give high values.
Usually inhibition stands for the change of the read-out against control, counted positive when it falls. Take `Cc1cccc(NC(=O)CSc2nnc(NC(=O)C3CC3)s2)c1C`: the inhibition is 3.53%.
Then `O=C(Cc1ccccc1)NNC(=O)c1cccs1`, with 6.4%; and `O=C(Cc1ccc(Cl)cc1)NNC(=S)NC(=O)c1cccs1`, with 11.9%.
Consider `O=C(NC(=S)NNC(=O)c1ccco1)c1ccccc1`, for which the inhibition was 21.3%.
Next, `O=C(NC(=S)NNC(=O)c1ccco1)c1ccc(F)cc1`: 0.37%; `CC(=O)N1CCN(c2ccccc2NC(=O)Cc2ccc(Cl)cc2)CC1`: -3.34%; `COC(=O)C(Cc1ccc(O)cc1)NC(=O)CCNC(=O)c1ccco1` (stereo not given): -6.89%.
Then `CCCc1cc(CN(C)C(=O)CC2C(=O)NCCN2Cc2ccccc2C)[nH]n1` (stereo not given), with -5.02%; and `CC(NS(=O)(=O)c1ccccc1)C(=O)NCc1ccco1` (stereo not given), with 4.53%; and `Cc1ccc(Nc2cc(C)c3ccc(O)cc3n2)cc1C`, with 9.14%.
With `COc1ccc(Nc2cc(C)c3ccccc3n2)cc1`, the inhibition was -2.31%.
Regarding `CC(=O)Nc1ccc(Nc2cc(C)c3ccccc3n2)cc1`, the inhibition is -5.65%.
Next, `COC(=O)c1cc(Nc2cc(C)c3c(O)cccc3n2)cc(C(=O)OC)c1`: -3.04%; `Cc1ccc(-c2cc(C(=O)OCC(=O)Nc3ncc(C(F)(F)F)cc3Cl)c3ccccc3n2)cc1`: -6.32%; `O=C(CN1c2ccccc2S(=O)(=O)c2ccccc21)Nc1ccccc1F`: 2.92%.
Next, `CC(NC(=O)Cn1ncc(Cl)c(Cl)c1=O)C12CC3CC(CC(C3)C1)C2` (stereo not given): -18.9%; `O=C(O)CN1C2=NCCCN2c2ccccc21`: -7.68%.
As to `O=C(CN1C2=NCCN2c2ccccc21)c1ccc(Br)s1`, the inhibition was 13.2%.
Then `O=C(CN1C2=NCCCN2c2ccccc21)c1cccs1`, with 9.76%; and `O=C(CN1C2=NCCCN2c2ccccc21)c1ccc2c(c1)OCO2`, with 28.1%; and `CCOC(=O)Nc1cc(Br)c2c(c1)OCCO2`, with 9.05%.
Regarding `CCCC[C@@H]1C[C@H]1[C@@H](NC(=O)c1ccco1)c1ccc(C(=O)OC)cc1`, the inhibition was -1.55%.
Next, `COc1ccc(CNC(=O)c2ccc3c(=O)n(-c4ccccc4)c(=O)[nH]c3c2)cc1`: 9.07%.
Next, `Cc1cccc2cc(CN(CCCO)C(=O)Nc3cccc(Cl)c3)c(=O)[nH]c12`: -2.46%.
Turning to `C=CCNc1nc(C(=O)OCC(=O)c2ccc(Cl)cc2)cs1`, the inhibition is 0.24%.
Then `CS(=O)(=O)Nc1cccc(C2=NN(C(=O)c3ccc(F)cc3)C(c3cccs3)C2)c1` (stereo not given), with -1.48%; and `O=C1C2C(C(=O)N1/N=C/c1ccc([N+](=O)[O-])o1)C1C=CC2C12CC2` (stereo not given), with -7.07%; and `O=C1OCCN1/N=C/c1ccc([N+](=O)[O-])o1`, with -7.99%.
`O=C(c1cc(S(=O)(=O)N2CCOCC2)c(Cl)cc1Cl)N1CCCCC1`: the inhibition is -2.41%.
Then `OC(COc1ccccc1)CN(Cc1ccccc1)CC(O)COc1ccccc1` (stereo not given), with -0.87%.
Next, `CCOc1ccc(-c2cc(C)[n+](CCN3CCOCC3)c(-c3ccc(OCC)cc3)c2)cc1`: 8.34%.
Next, `CCOc1ccc(-c2cc(C)[n+](CCO)c(-c3ccc(OCC)cc3)c2)cc1`: -1.61%.
`COC(=O)COc1ccc(C(=O)Cn2c(NCCCO)nc3ccccc32)cc1`: the inhibition is 4.11%.
Next, `Cc1ccc(C(=O)CCS(=O)(=O)c2ccc(Cl)cc2)cc1`: 2.23%.
Then `Cc1ccc(C(=O)CCS(=O)(=O)c2ccc(Br)cc2)cc1`, with -6.22%; and `COc1ccc(CC(=O)Oc2ccc(C(C)C)cc2)cc1S(=O)(=O)N1CCOCC1`, with 5.73%; and `Cc1ccc(S(=O)(=O)NN2C(=O)c3ccccc3NC2c2ccco2)cc1` (stereo not given), with -0.11%.
Next, `O=C(O)c1ccc2c(c1)N(Cc1ccccc1)C(=O)c1ccccc1S2=O` (stereo not given): -5.21%; `COc1ccc(CSc2nnnn2Cc2ccccc2)cc1OC`: -8.33%.
`COC(=O)C1=CO[C@@H](OC2OC(CO)C(O)C(O)C2O)[C@@H]2C(CO)=CC[C@H]12` (stereo not given in full): the inhibition is -13%.
Next, `CN(C)C(=O)C12CCC(C)(C(=O)C1Br)C2(C)C` (stereo not given): 7.02%; `FC(F)(F)c1cc(CCN2C(=S)NC[C@@H]2CC2CCCCC2)cc(C(F)(F)F)c1`: -1.84%.
Next, `CCCC[C@@H]1CN=C(N)N1CCc1cc(C(F)(F)F)cc(C(F)(F)F)c1`: 11.5%.
Next, `NC1=NC[C@H](Cc2ccccc2)N1CCc1cc(C(F)(F)F)cc(C(F)(F)F)c1`: -32.4%; `NC1=NC[C@H](c2ccccc2)N1CCc1cccc(F)c1`: 12.6%.
As for `Cc1ccc(S(=O)(=O)N2CCCN(S(=O)(=O)c3ccc(C(F)(F)F)cc3)CC2)cc1`, the inhibition was -17.3%.
`Cc1nnc(N/N=C/c2c[nH]c3ccccc23)[nH]c1=O`: the inhibition was -1.2%.
As to `Cc1cc(=O)[nH]c(N/N=C/c2ccccn2)n1`, the inhibition is 18.1%.
Then `Clc1cnc(N/N=C/c2ccncc2)c(Cl)c1`, with 1.77%; and `Cc1ccccc1C(=O)Nc1ccnn1C1CCN(CCCc2ccccc2)CC1`, with -1.21%; and `COC(=O)c1sccc1Oc1ccc(F)cc1[N+](=O)[O-]`, with 4.41%.
Then `CN(C)C(=O)c1sccc1Oc1ccc(F)cc1[N+](=O)[O-]`, with 7.3%.
Then `COc1ccc(CSCC(=O)Nc2ccccc2SC)cc1`, with 8.6%; and `COc1cc2ncnc(NCCCN3CCOCC3)c2cc1OC`, with -4.12%; and `COc1ccc(C(=O)OC2CCN(C)CC2)cc1`, with 3.95%.
As to `CN1CCC(OC(=O)c2ccccc2Cl)CC1`, the inhibition was -6.15%.
Next, `CN1CCC(OC(=O)c2ccccc2)CC1`: 8.65%; `CN1CCC(OC(=O)c2cccc(Cl)c2)CC1`: 4.43%.
Next, `CCOC(=O)c1ncn2c1C(=O)OC2(C)C`: 6.54%; `CCOc1ccccc1OCc1nn2c(-c3ccc(C)cc3)nnc2s1`: 3%.
Next, `C#CCOCCOCCOCCNc1nc(N2CCN(C(=O)CCCCCCCCCCNC(=O)[C@H]([C@@H](C)CC)n3cc(CCCCCN)nn3)CC2)nc(N2CCN(C(=O)CCCCCCCCCCNC(=O)[C@H](CO)n3cc(CCCCCN)nn3)CC2)n1`: 9.35%; `C#CCOCCOCCOCCNc1nc(N2CCOCC2)nc(N2CCN(C(=O)CCCCCCCCCCNC(=O)[C@H]([C@@H](C)CC)n3cc(CCCCN=C(N)N)nn3)CC2)n1`: 5.04%.
Take `C#CCOCCOCCOCCNc1nc(N2CCOCC2)nc(N2CCN(C(=O)CCCCCCCCCCNC(=O)[C@H](CO)n3cc(CCCCCN)nn3)CC2)n1`: the inhibition is -10.9%.
Then `C#CCOCCOCCOCCNc1nc(N2CCN(C(=O)[C@H]([C@@H](C)CC)n3cc(CCCCN)nn3)CC2)nc(N2CCN(C(=O)[C@H]([C@@H](C)CC)n3cc(CCCN=C(N)N)nn3)CC2)n1`, with -1.05%; and `O=C(COC(=O)/C=C/c1ccc([N+](=O)[O-])cc1)NCc1ccccc1`, with -8.81%; and `CCCCCCC(C)n1cc(C(C)=O)c(=O)n(C)c1=O` (stereo not given), with -9.33%.
Turning to `CN(C)CCNC(=O)CCCNC(=O)Cn1cnc2sc3c(c2c1=O)CCCC3`, the inhibition is 12.2%.
Next, `Cc1ccc(-c2nn(C)c(=O)c3ccccc23)cc1S(=O)(=O)NCCO`: -2.47%; `CO/N=C(\C(=O)N[C@@H]1C(=O)N2C(C(=O)O)=C(COC(N)=O)CS[C@H]12)c1ccco1`: -2.22%.
Next, `COCC1=C(C(=O)OC(C)OC(=O)OC(C)C)N2C(=O)[C@@H](NC(=O)/C(=N\OC)c3csc(N)n3)[C@H]2SC1` (stereo not given in full): 15.8%; `COc1ccc(OCC(=O)Nc2c3c(nn2-c2ccccc2)CS(=O)(=O)C3)cc1`: -4.09%; `CCCC/C=C1\CCc2c([nH]c3ccccc23)C1=O`: 8.47%.
Then `CC1=NCCc2c1[nH]c1ccccc21`, with 5.56%; and `O=C(CCS(=O)(=O)Cc1ccc(Cl)cc1)NCCc1ccccc1`, with -1.47%.
In the case of `CC1=C(C(=O)OC(C)C)C(c2ccc(C)o2)C(C(=O)OC(C)C)=C(C)N1`, the inhibition is 6.14%.
Next, `COc1ccccc1CN1CC(C(=O)NC2CCCCC2)CC1=O` (stereo not given): 1.61%; `CC(C)C/C(O)=C/c1nc2cc(Cl)ccc2oc1=O`: -18.3%; `Cc1ccc(/C(O)=C/c2nc3cc(C)ccc3oc2=O)cc1`: -48.6%.
Then `CC(C)(C)/C(O)=C/c1nc2ccccc2oc1=O`, with -3.78%; and `Cc1ccc2oc(=O)c(/C=C(\O)C(C)(C)C)nc2c1`, with -12.4%.
Then `Cc1ccc(/C(O)=C/c2nc3ccccc3oc2=O)cc1`, with -11.1%.
With `O=c1oc2ccc(Cl)cc2nc1/C=C(\O)c1ccco1`, the inhibition is -30.4%.
Then `COc1ccc(CNC(=O)CN2C(=O)c3ccccc3C2=O)cc1`, with -5.61%; and `CC(=O)c1ccccc1OCCn1nc(C(=O)O)c2ccccc2c1=O`, with 1.39%.
For `COc1ccc(S(=O)(=O)N2CCCC2CNC(=O)C(=O)NCCc2ccccc2)cc1` (stereo not given), the inhibition is 0.4%.
Then `O=C(Nc1cc(C(F)(F)F)ccc1N1CCOCC1)C1=NN(c2ccccc2)C(=O)CC1`, with 0.11%; and `Cc1ccccc1-c1nnn(CC(=O)N(C)CC(=O)Nc2ccccc2C(F)(F)F)n1`, with 6.76%.
Then `COc1c[nH]n(-c2ccccc2)c(=O)c1=O`, with 5.23%.
Then `CN(C)CCCNC(=O)c1ccc(-c2ccccc2)cc1`, with 12.6%.
As to `C=CCNC(=O)c1ccc(-c2nc(-c3ccccc3)cs2)cc1`, the inhibition is 0.25%.
